Assay outcomes from PubChem BioAssay.
This is a sample that favours compounds with a hit; in the whole collection about 4.2% have one here.
D1 PAM – potentiators of human D1 dopamine receptor. actives 0.036% (n = 360,000). AID 504651. HEK293 TREx D1 cells, calcium flux, dopamine EC20 potentiation. potentiation, % at 10 µM. P21728; in the data active means potentiation above about 30%; further: 0% is about no effect
TRPV1 potentiator – enhances activation of the human vanilloid receptor TRPV1 | potentiation, % at 8.33 µM | AID 540277 | actives 0.02% (n = 320,000) | Q8NER1 | TRPV1-expressing cells, Fluo-8 calcium influx, capsaicin EC20 potentiation; in the data active means potentiation above about 80%; inconclusive means between about 30% and that limit; further: 0% is about no effect
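Cells expressing TRPV1 were dye-loaded with Fluo-8 and read kinetically: 10 s baseline, 3 min after compound (agonist portion), then 2 min after EC20 capsaicin (allosteric enhancer portion). Calcium-bound dye fluorescence at 480/520 nm.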
D1 antag – blocks dopamine activation of the human D1 receptor. P21728. actives 3.2% (n = 360,000). activity change, negative = inhibition, % at 10 µM. AID 504652. HEK293 TREx D1 cells, calcium flux, dopamine EC80; stronger effect = lower value; in the data active means activity change below about -30%; further: on the % scale 0 is the no-effect control and ±100 the full control effect
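Inducible Hek293 Trex D1 cells (tetracycline, overnight, 30 C). Calcium dye 30–90 min RT. Antagonist mode: EC80 dopamine added after 180 s compound read.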
TRPV1 agonist – human TRPV1 agonism; Q8NER1; TRPV1-expressing cells, Fluo-8 calcium influx, agonist mode; actives 0.19% (n = 320,000); activation, % at 8.33 µM; in the data active means activation above about 80%; inconclusive means between about 30% and that limit; further: 0% is about no effect
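Cells expressing TRPV1 were dye-loaded with Fluo-8 and read kinetically: 10 s baseline, 3 min after compound (agonist portion), then 2 min after EC20 capsaicin (allosteric enhancer portion). Calcium-bound dye fluorescence at 480/520 nm.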
D1 agonist – human D1 receptor agonism; P21728; activation, % at 2 µM; AID 504660; actives 1% (n = 360,000); HEK293 T-REx D1 cells, calcium flux, agonist mode; in the data active means activation above about 30%; further: 0% is about no effect
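Inducible HEK293 T-REx D1 cells, force-coupled to calcium signalling, were plated at 4000 cells/well with tetracycline and held overnight at 30 C. After no-wash calcium dye loading, compound-evoked calcium rise over 180 s flagged agonists.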
The depositor's hits bear a star; ? = inconclusive; . = no result shown.

SMILES	D1 PAM	TRPV1 potentiator	D1 antag	TRPV1 agonist	D1 agonist
CC(C)(CC(=O)O)CC(=O)Nc1ccc(Cl)c(Cl)c1	-3.2	?	-58.3*	3.9	1.0
O=C(NCc1ccc2c(c1)OCO2)C1CCC(CNS(=O)(=O)c2cccc3nsnc23)CC1 (stereo not given)	.	1.3	-51.7*	1.7	0.5
COc1ccc(S(=O)(=O)N2CCC(C(=O)Nc3ccc(Oc4ccccc4)cc3)CC2)cc1OC	-1.6	.	0.8	.	7.8
Cc1ccc(C2CCN(C(=O)Nc3ccc(Cl)cc3)C2)cc1 (stereo not given)	-7.2	.	-24.3	.	4.8
CC(=O)C1=NOC2C(=O)N(c3ccc(Cl)cc3)C(=O)C12 (stereo not given)	1.4	27.1	-0.5	-9.1	50.5*
COc1cc(/C=N/NC(=O)C[n+]2ccccc2)cc(OC)c1OC(C)=O	-10.8	-4.7	-79.4*	2.1	0.6
Cc1cccc(Cn2cnc3c(cnn3-c3ccc(Cl)cc3)c2=O)c1	0.7	.	-1.5	.	0.5
COc1cccc(CNC(=O)c2ccc(-c3nc(CS(=O)c4ccccc4)c(C)o3)cc2)c1 (stereo not given)	0.2	.	-5.8	.	0.6
Cn1c(=O)oc2cc(S(=O)(=O)N3CCC(C(=O)N4CCN(c5cccc(Cl)c5)CC4)CC3)ccc21	-3.9	.	-31.2*	.	18.9
Cc1cc(C(=O)CSc2cccc[n+]2[O-])c(C)n1-c1ccc(OC(F)F)cc1	-7.9	12.9	-40.2*	-3.2	8.5
Cc1ccc(S(=O)(=O)N2CCCC2C(=O)OCc2nc3ccccc3s2)cc1 (stereo not given)	-2.5	2.7	0.8	0.2	44.8*
O=C(C1=C[C@@H](c2ccccc2)C[C@@H](OCc2ccc(CO)cc2)O1)N1CCCCCCC1	-1.4	-26.9	-6.0	88.2*	1.4
Clc1ccccc1OCCCn1ccnc1	-2.4	1.9	-1.6	2.9	4.1
CCOc1ccc(N2CC(c3nc4ccccc4n3CCCOc3ccc(OC)cc3)CC2=O)cc1 (stereo not given)	-3.0	.	7.4	.	5.0
COc1cc2nc(Nc3ccc(C)c(Cl)c3)nc(N)c2cc1OC	-4.0	18.7	1.8	-4.4	-0.8
COc1ccccc1CCNCc1ccc(OC)c(OCc2ccccc2)c1	-11.6	13.9	-58.3*	-1.9	62.2*
O=C1CN(C(=O)COC(=O)c2cccc(OCc3ccccc3)c2)c2ccccc2N1	3.5	-8.5	-89.4*	2.6	7.4
COc1ccc(C2CCCN2C(=S)Nc2ccc(C)cc2C)cc1OC (stereo not given)	-3.1	-11.6	-37.6*	-2.8	1.9
O=C(NC1CCCCCC1)c1ccc2c(c1)sc1nc(-c3ccccc3)cn12	-0.5	.	-22.6	.	-1.4
COc1ccc(NS(=O)(=O)c2ccc(-c3coc(C)n3)cc2)c(OC)c1	-7.8	13.4	-32.6*	-4.0	8.1
O=C(Nc1ccc2c(c1)OCO2)c1ccc[n+]([O-])c1	3.1	6.9	-38.7*	-0.1	0.3
Cc1ccccc1Nc1ncnc2c1c(-c1ccccc1)cn2-c1ccc(F)cc1	-3.2	.	-34.0*	.	-2.6
O=C(Cn1c(=O)n(Cc2ccco2)c(=O)c2oc3ccccc3c21)Nc1ccc(F)c(Cl)c1	-0.9	.	-0.7	.	2.5
COc1cccc(N2CCN(c3ncnc4c3c(-c3ccccc3)cn4-c3ccc(F)cc3)CC2)c1	-1.1	.	13.5	.	1.0
O=C(c1ccc2c(c1)N(Cc1ccccc1)C(=O)c1ccccc1S2(=O)=O)N1CCOCC1	-4.1	.	-7.2	.	0.7
SMILES	D1 PAM	TRPV1 potentiator	D1 antag	TRPV1 agonist	D1 agonist
O=c1ccc2cc(O)c(O)cc2o1	-3.5	3.5	-41.1*	0.5	1.6
O=C(Cn1c(SCc2cccc(F)c2)nc2cccnc21)Nc1ccc(F)c(Cl)c1	2.4	.	12.7	.	21.4
CC(=O)Nc1ccc(S(=O)(=O)Oc2ccc(N3C(=O)C4CCCCC4C3=O)cc2)cc1 (stereo not given)	-9.3	12.4	-51.9*	-1.6	37.6*
CCOC(=O)c1cc(-c2ccc(C)cc2)n(CCC(=O)Nc2ccc(OC)c(OC)c2)c1C	-0.7	.	0.0	.	0.7
CCc1nc(SCC(=O)Nc2ccc3c(c2)OCCO3)c2oc3ccccc3c2n1	5.3	-3.5	-33.7*	5.7	2.4
Cc1nn(Cc2ccccc2)c2sc(C(=O)NCc3cccnc3)cc12	-9.5	-17.4	-47.4*	?	1.9
CS(=O)(=O)N1CCC(C(=O)NCc2ccc3c(c2)OCO3)CC1	0.8	-0.4	-34.8*	-0.4	1.1
Cc1cccc(Cn2c(SCc3ccc(C(=O)NCCc4ccccc4)cc3)nc3ccncc32)c1	-3.9	.	-11.7	.	9.1
O=C(NCCc1ccccc1Cl)c1ccc2c(c1)nc1n2CCCCC1	2.5	.	-5.9	.	-0.9
COc1ccc2c(Sc3ccc(Cl)cc3)c(C(=O)NCCCN3CCCCC3)[nH]c2c1	-1.0	.	-10.5	.	3.1
O=C(CCc1ccccc1)N1CCCC(Nc2ccc(F)cc2)C1 (stereo not given)	3.1	15.6	-24.6	87.4*	-1.1
CCOc1ccccc1NC(=O)CSc1ncc(S(=O)(=O)c2ccc(C)c(C)c2)c(N)n1	0.1	.	-8.0	.	12.7
CC(C)(C)OC(=O)N1CCC(c2c(C(=O)N3CCN(C(=O)c4ccco4)CC3)cnn2-c2ccccc2Cl)CC1	3.1	.	10.4	.	-0.3
CCOC(=O)N1CCN(C(=O)CN(c2cc(C)ccc2OC)S(=O)(=O)c2ccc(C)cc2)CC1	-1.9	.	-38.1*	.	3.4
CN(C)c1ccc(/C=C2\C(=N)N3C(=NC2=O)Sc2cc(S(C)(=O)=O)ccc23)cc1	-0.7	-9.2	-8.0	?	78.2*
CC(=O)Nc1ccc(S(=O)(=O)Oc2ccc3c(c2)C(C)=CC(C)(C)N3)cc1	-5.4	4.1	-41.6*	0.9	19.6
Cc1cc(C)c(S(=O)(=O)c2cccc(Cl)c2)c(Cl)n1	-2.5	7.2	-2.2	0.3	2.7
COc1cccc(OCc2cc(C(=O)NCCN3CCCCC3CO)no2)c1 (stereo not given)	-4.8	-0.7	2.1	-2.9	6.0
O=C(NN=C1C2CC3CC1CC(Cl)(C3)C2)c1ccccn1	-5.8	13.1	-4.3	?	-1.4
Cc1cc(Nc2cccc(C)c2C)n2cnnc2n1	1.1	.	6.7	.	0.7
Cc1ccc(CS(=O)(=O)c2ncc(Cl)c(C(=O)Nc3ccc(OC(F)F)cc3)n2)cc1	0.6	9.1	-4.9	-4.3	1.2
O=C1CCCC2=C1C(c1ccncc1)Nc1ccccc1N2 (stereo not given)	-6.0	12.6	5.7	-9.4	0.4
CC1=C(C(=O)Nc2cccnc2)C(c2cccc(Br)c2)n2nc(SCc3ccccc3)nc2N1 (stereo not given)	1.4	.	19.0	.	0.6
CN(C)c1ccc(/C=C2\C(=N)N3N=C(CC(=O)N4CCCCC4)SC3=NC2=O)cc1	0.9	0.2	7.9	?	36.5*
CCN1CCc2c(sc(NC(=O)c3ccc(S(=O)(=O)N(C)c4ccccc4)cc3)c2C(=O)NC)C1	7.0	13.4	4.6	?	175.0*
CCCCCn1c(=N)n(CC(O)COc2ccccc2OC)c2ccccc21 (stereo not given)	-3.2	1.7	-1.0	15.3	26.0
COc1ccc(CNC(=O)C2=CC(c3ccc(OC)cc3)=NS(=O)(=O)N2C)cc1	-5.8	0.3	-27.7	17.8	0.2
CCC(C(=O)Nc1ccc(C(=O)N2CCCC2)cc1)c1ccccc1 (stereo not given)	-5.7	0.9	3.6	0.9	37.3*
